± gives the standard deviation. A value given as a limit tells only on which side of the number the result lay.

The experiment concerns MILI (PIWIL2) piRISC loaded with piRNA #1 (26 nt). In words: pre-steady-state target cleavage rate (min^-1); guide: piRNA #1 5'p-UGAGGUAGUAGGUUGUAUAGUAUCCA; MIWI and MILI are mouse PIWI proteins and EfPiwi is from a freshwater sponge; tags in brackets are library labels; higher = faster piRNA-guided slicing of the target. As to conditions: auxiliary factor: 500 nM mouse GTSF1. The gist of the method: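 The pre-steady-state cleavage rate came from a burst-and-steady-state fit to pooled data from three Cleave-'n-Seq trials, in which uncleaved targets were sequenced and normalised to depth and to weakly complementary targets. Each reaction held 0.1 nM transcribed, DNA-blocked target RNA library and 1 nM active affinity-purified piRISC carrying one synthetic guide, with or without 500 nM GTSF1 partner protein, in HEPES–potassium acetate buffer at 33 °C for 0–8 or 0–960 min. k3 was capped at 0.0001 min^-1.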
As for GGAGUGGAUACUAUAGAAGCUACUACCUCA, the “pre-steady-state target cleavage rate” value is 0.19 ± 0.011.
As for GGAGACCUAUGAUUACAACCUACUACCGUCA, the “pre-steady-state target cleavage rate” value was 0.00492 ± 0.0022.
Turning to GGAGACCUUACUAUACUACCAACUACCUCA, the “pre-steady-state target cleavage rate” value came to 0.00617 ± 0.0026.
As for GGAGACCUAUGUAUACGACCUACUACCUCA, the “pre-steady-state target cleavage rate” value is 0.0178 ± 0.0033.
Regarding GGAGACCUAUGAUAUCAAGCUACUACCUCA, the “pre-steady-state target cleavage rate” value was determined as 0.00559 ± 0.0019.
GGAGACCUAUCAAUACAACCUACUACGUCA: the “pre-steady-state target cleavage rate” value came out at 0.0134 ± 0.0044.
For GGAGACCUAUGAUAUGUACCUACUACCCCA the value was below 0.0001; for GGAGACCUAUGUAUCACAACCUACUACCUCA, 0.0102 ± 0.003; for GGAGACCUAUCUAUACAACCUACUCACCUCA, 0.0886 ± 0.011.
Regarding GGAGACCUAUGAUAUGUUGCUUGAACCUCA, the “pre-steady-state target cleavage rate” value is below 0.0001.
Regarding GGAGACCUUACUAUAGAAGCUACUACCUCA, the “pre-steady-state target cleavage rate” value came out at 0.134 ± 0.015.
The result for GGAGUGGAUACUAUUCAACCUACUACCACA reads 0.093 ± 0.0098; that for GGAGACCUAUGAUAACAACCUACUACCUCCA, 0.00565 ± 0.0022.
On to GGAGAGGAUUCUAUACAACCUACAACCUCA, for which the “pre-steady-state target cleavage rate” value is 0.0904 ± 0.012.
The result for GGAGUGGAUACUUAUCAACCUACUACCUCA reads 0.149 ± 0.011; that for GGAGACCUAACAAUUCAACCUACUACCUCA, 0.0406 ± 0.013.
The result for GGAGACCUAUCUAUACAACCUACCACCUCA reads 0.0927 ± 0.018; that for GGAGACCUAUGAUAACAACCCACUACCUCA, 0.00347 ± 0.0029; that for GGAGACCUUACUUUACAACCUUCUACCUCA, 0.00698 ± 0.0032.
In the case of GGAGACCUAACAAUAGAACCUACUACCUCA, the “pre-steady-state target cleavage rate” value worked out at 0.0656 ± 0.012.
The result for GGAGACCUAACAAUACAACGUACUACCUCA reads 0.00908 ± 0.0045; that for GGAGACCUUACUAUACAUCCUACUAGCUCA, 0.2 ± 0.024; that for GGAGUGGAUAGUAUACAACCUACUACCUGA, 0.0603 ± 0.014.
Consider GGAGACCUUACUAUACAACCUACUACGAGA, for which the “pre-steady-state target cleavage rate” value was found to be 0.0846 ± 0.02.
